Test results reported in PubChem BioAssay.
Active and inactive are the calls of the source.

Columns and labels:
[1] = small molecules captured by biotinylated probe aFSTL3 – biochemical, small-molecule microarray, fluorescence 635/667, stem cell growth factor project, primary screen (AID 1064); conditions: higher = more signal;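 further: measures binding of the biotinylated anti-FSTL3 antibody to printed compounds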
[2] = binders from COS7 lysate, DM2A8 probe, primary screen, torsin A project, cell lysate, small-molecule microarray, fluorescence 635/667 (AID 1065); conditions: higher = more signal, COS7 lysate expressing mutant human TOR1A
[3] = small molecules captured by biotinylated probe aFGF2 – biochemical, small-molecule microarray, fluorescence 635/667, stem cell growth factor project, primary screen (AID 1067); conditions: higher = more signal;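 further: measures binding of biotinylated aFGF2 protein to printed compounds on slides; z-score merges feature fluorescence and signal-to-noise across triplicate slides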
[4] = small molecules captured by biotinylated probe aFGF10 – biochemical, small-molecule microarray, fluorescence 635/667, stem cell growth factor project, primary screen (AID 1071); conditions: higher = more signal;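 further: score merges 667 nm spot intensity and signal to noise from triplicate slides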
[5] = biological target: Neurogenic locus notch homolog protein 2 (Homo sapiens) (UniProt Q04721); assay: small molecules binding Notch2 protein – biochemical, small-molecule microarray, 635 nm fluorescence, stem cell growth factors, primary screen (AID 1073); conditions: higher = more signal
[6] = biological target: Pro-neuregulin-1, membrane-bound isoform (Homo sapiens) (UniProt Q02297); assay: small molecules binding neuregulin-1 protein – biochemical, small-molecule microarray, fluorescence 635/667, psychiatric disease protein project, primary screen (AID 1075); conditions: NRG1 binding, 635 nm fluorescence, higher = more signal;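 further: score combines 667 nm spot fluorescence with signal to noise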
[7] = system: Neuregulin-1 EGF-like domain; assay: small molecules binding NRG1 EGF domain – biochemical, small-molecule microarray, 635 nm fluorescence, primary screen (AID 1081); conditions: higher = more signal;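 further: binding of the protein to compounds printed on small-molecule microarray slides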
[8] = FRG1 expression reporter modulators in myotubes – cell-based, C2C12 myotubes, firefly/Renilla luciferase, luminescence, FRG1 inhibition for FSHD, primary screen (AID 1084); conditions: FRG1 promoter luciferase, higher = more signal, called active from +8 up or from −8 down
[9] = small molecules captured by biotinylated probe aFST – biochemical, small-molecule microarray, fluorescence 635/667, stem cell growth factor project, primary screen (AID 1086); conditions: higher = more signal;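 further: score merges 667 nm fluorescence with signal-to-noise of each printed compound spot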
[10] = binders of probe aHhip on microarray, primary screen, stem cell growth factor project, biochemical, small-molecule microarray, fluorescence 635/667 (AID 1087); conditions: higher = more signal;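 further: score merges spot fluorescence at 667nm with spot signal to noise ratio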
[11] = system: PRMT1 (protein arginine N-methyltransferase 1); assay: small molecules binding arginine methyltransferase PRMT1 – biochemical, small-molecule microarray, 635 nm fluorescence, primary screen (AID 1088); conditions: higher = more signal;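 further: binding of Prmt1 protein to compounds spotted on small-molecule microarray slides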
[12] = growth effects on S. cerevisiae YJM789 – YJM789 clinical isolate, OD600, 24 h, basal, primary screen (AID 1089); conditions: higher = more signal, called active from +8 up or from −8 down;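 further: growth of clinical yeast isolate S. cerevisiae YJM 789 seeded 1000 cells per well; test concentration not given here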
[13] = S. pombe growth modifiers, basal conditions – strain 972, OD600, 24 h, no modulator, primary screen (AID 1090);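 further: basal condition with compound alone and no growth modifier present; test concentration not given here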; conditions: S. pombe 972 growth, higher = more signal, called active from +8 up or from −8 down
[14] = budding yeast growth modifiers under rapamycin – strain BY4716, OD600, 96 h, primary screen (AID 1091); further: test concentration not given here; conditions: S. cerevisiae BY4716 + rapamycin, higher = more signal, called active from +8 up or from −8 down
[15] = biological target: Torsin-1A-interacting protein 2 (Homo sapiens) (UniProt Q8NFQ8); assay: small molecules binding lysate-expressed LULL1 – cell lysate, human LULL1 lysate, 635/667 nm fluorescence, primary screen (AID 1092); conditions: small-molecule microarray, hLULL1 lysate binding, 635 nm fluorescence; higher = more signal;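 further: probe is lysate of COS7 cells overexpressing human LULL1; score merges per-feature 667 nm fluorescence with signal-to-noise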
[16] = optical density change of DRC41 E. coli – strain DRC41, OD650, 24 h, E. coli filamentation project, primary screen (AID 1093);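 further: MC1000 strain lacking acrAB efflux and sulA so SOS filamentation is blocked; test concentration not given here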; conditions: E. coli DRC41 growth, higher = more signal, called active from +8 up or from −8 down
[17] = probe aLefty2 binding to arrayed compounds – biochemical, biotinylated probe, 635/667 nm fluorescence, primary screen (AID 1094); conditions: small-molecule microarray, higher = more signal;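 further: score merges spot fluorescence near 667 nm with spot signal-to-noise ratio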
[18] = system: Noggin (protein binding on small-molecule microarray); assay: small molecules binding Noggin protein – biochemical, 635/667 nm fluorescence, primary screen (AID 1095); conditions: 635 nm fluorescence, higher = more signal;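 further: score merges 667 nm feature fluorescence with signal to noise over triplicate slides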
[19] = biological target: Neurogenic locus notch homolog protein 3 (Homo sapiens) (UniProt Q9UM47); assay: small molecules binding NOTCH3 protein – biochemical, 635/667 nm fluorescence, primary screen (AID 1096); conditions: small-molecule microarray, 635 nm fluorescence, higher = more signal
[20] = probe aEGFR binding to arrayed compounds – biochemical, biotinylated probe, 635/667 nm fluorescence, primary screen (AID 1097); conditions: small-molecule microarray, higher = more signal;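 further: probe is a biotinylated anti-EGFR antibody binding compounds printed on slides; score combines fluorescence near 667 nm and signal to noise of each spot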

Sequence of Torsin-1A-interacting protein 2 (Homo sapiens) (Q8NFQ8 whole entry, looked up): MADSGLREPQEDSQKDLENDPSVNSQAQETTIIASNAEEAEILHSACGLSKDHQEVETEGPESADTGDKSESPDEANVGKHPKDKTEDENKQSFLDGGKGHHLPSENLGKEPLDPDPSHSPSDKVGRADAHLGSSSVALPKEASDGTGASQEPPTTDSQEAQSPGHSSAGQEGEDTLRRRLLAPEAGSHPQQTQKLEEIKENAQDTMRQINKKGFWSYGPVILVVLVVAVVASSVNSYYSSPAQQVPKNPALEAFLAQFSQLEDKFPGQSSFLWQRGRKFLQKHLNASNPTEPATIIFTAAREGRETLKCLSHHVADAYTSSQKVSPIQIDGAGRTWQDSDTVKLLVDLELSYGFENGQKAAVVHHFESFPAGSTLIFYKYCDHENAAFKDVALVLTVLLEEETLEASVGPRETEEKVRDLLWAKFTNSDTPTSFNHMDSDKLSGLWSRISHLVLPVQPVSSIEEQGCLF
Sequence of Neurogenic locus notch homolog protein 2 (Homo sapiens) (Q04721 whole entry, looked up, canonical isoform): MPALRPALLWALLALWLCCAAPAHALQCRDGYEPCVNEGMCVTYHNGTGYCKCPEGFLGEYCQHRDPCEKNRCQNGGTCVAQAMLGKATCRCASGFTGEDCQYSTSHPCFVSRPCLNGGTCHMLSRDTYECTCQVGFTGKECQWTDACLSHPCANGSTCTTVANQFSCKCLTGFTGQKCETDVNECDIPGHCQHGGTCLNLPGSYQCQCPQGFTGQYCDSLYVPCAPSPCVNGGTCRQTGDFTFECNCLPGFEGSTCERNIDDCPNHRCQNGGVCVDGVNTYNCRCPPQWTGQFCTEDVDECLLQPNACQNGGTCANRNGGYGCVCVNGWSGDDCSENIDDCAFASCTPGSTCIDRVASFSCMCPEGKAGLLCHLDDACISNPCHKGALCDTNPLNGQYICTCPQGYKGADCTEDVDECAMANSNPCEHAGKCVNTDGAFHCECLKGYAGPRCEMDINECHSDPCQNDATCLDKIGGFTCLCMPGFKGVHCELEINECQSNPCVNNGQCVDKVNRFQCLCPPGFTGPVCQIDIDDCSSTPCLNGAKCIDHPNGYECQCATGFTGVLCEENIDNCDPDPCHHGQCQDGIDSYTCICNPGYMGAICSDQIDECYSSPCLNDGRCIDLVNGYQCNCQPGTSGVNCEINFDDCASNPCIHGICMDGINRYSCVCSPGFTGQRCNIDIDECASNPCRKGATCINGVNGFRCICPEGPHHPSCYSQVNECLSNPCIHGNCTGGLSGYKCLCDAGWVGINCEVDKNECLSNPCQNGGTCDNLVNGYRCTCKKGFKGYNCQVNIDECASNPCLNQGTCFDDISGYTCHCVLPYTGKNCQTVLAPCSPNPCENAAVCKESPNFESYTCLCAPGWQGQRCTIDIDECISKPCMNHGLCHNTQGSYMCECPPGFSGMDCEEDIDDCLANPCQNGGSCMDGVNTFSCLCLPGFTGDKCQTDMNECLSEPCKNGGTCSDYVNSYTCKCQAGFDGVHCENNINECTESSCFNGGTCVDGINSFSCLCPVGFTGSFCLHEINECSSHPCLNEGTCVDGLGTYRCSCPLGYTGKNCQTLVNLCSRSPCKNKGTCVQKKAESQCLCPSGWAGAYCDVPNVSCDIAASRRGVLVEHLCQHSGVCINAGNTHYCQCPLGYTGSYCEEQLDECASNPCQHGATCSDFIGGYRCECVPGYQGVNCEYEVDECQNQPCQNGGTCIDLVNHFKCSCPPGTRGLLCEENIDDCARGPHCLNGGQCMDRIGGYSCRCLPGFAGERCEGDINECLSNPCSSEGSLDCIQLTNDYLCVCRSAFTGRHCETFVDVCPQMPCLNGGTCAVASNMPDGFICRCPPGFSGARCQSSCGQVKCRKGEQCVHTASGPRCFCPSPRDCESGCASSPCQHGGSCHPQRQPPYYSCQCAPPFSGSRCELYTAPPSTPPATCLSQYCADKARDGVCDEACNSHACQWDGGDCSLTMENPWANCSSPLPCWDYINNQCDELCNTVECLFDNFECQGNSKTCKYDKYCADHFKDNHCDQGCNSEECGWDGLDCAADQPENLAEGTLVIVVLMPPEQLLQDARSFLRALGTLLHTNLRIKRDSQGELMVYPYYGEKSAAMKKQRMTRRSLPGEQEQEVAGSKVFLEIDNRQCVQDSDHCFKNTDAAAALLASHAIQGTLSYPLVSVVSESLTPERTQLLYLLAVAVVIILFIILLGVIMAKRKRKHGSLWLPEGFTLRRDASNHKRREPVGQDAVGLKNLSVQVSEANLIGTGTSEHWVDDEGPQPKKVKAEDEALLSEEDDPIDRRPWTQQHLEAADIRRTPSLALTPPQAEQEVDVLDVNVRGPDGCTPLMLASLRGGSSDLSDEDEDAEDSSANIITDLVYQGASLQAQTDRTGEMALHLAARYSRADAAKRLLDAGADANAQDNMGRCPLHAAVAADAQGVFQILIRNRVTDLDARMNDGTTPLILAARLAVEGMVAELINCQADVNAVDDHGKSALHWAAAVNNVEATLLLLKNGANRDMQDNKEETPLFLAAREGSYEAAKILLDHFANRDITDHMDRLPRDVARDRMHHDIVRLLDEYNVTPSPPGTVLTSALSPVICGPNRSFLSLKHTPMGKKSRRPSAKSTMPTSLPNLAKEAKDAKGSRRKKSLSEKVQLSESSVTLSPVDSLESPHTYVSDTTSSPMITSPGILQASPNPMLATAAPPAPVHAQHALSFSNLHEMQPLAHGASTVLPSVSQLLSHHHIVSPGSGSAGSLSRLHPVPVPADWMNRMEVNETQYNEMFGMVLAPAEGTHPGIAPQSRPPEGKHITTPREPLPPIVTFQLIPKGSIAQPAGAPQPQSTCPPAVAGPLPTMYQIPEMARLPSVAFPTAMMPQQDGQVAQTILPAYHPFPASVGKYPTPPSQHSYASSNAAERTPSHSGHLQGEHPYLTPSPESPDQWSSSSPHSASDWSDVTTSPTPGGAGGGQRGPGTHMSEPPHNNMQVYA
Sequence of Pro-neuregulin-1, membrane-bound isoform (Homo sapiens) (Q02297 whole entry, looked up, the tested form may be a part, canonical isoform): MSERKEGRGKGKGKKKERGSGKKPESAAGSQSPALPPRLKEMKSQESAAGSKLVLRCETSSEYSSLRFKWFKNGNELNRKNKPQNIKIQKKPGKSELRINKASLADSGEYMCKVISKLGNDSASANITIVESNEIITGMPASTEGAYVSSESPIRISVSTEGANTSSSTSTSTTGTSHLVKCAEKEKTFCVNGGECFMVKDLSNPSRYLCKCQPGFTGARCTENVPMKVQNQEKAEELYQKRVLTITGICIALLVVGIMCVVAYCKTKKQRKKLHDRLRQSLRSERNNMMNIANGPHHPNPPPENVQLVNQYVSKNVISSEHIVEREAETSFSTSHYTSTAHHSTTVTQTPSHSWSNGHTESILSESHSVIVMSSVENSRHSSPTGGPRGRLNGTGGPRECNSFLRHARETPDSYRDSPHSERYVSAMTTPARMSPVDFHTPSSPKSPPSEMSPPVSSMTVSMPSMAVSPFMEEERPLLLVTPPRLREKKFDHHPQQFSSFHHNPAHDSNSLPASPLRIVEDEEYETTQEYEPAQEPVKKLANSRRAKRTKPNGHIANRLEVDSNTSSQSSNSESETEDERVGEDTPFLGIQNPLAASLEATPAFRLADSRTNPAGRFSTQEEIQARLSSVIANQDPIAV

Row | Compound | composite z-score [1] | composite z-score [2] | composite z-score [3] | composite z-score [4] | composite z-score [5] | composite z-score [6] | composite z-score [7] | z-score [8] | composite z-score [9] | composite z-score [10] | composite z-score [11] | z-score [12] | z-score [13] | z-score [14] | composite z-score [15] | z-score [16] | composite z-score [17] | composite z-score [18] | composite z-score [19] | composite z-score [20]
1 | C=C(CCCC)/C(=C/C[C@@H](OC(C)=O)c1ccc(CO)o1)c1cnc2ccccc2c1 | -0.593 | 0.361 | -0.0744 | 1.14 | 1.31 | 1.31 | 1.28 | -0.16 (inactive) | 0.128 | -0.179 | 1.54 | 1.5 (inactive) | -0.57 (inactive) | 0.824 (inactive) | 1.92 | 0.688 (inactive) | -0.11 | 1.57 | 1.11 | -0.0007
2 | COc1cc(CO)cc(I)c1O[C@H]1C=C(C(=O)NCCO)C[C@@H]2O[C@H]12 | 0.167 | 0.622 | -0.111 | 0.251 | 0.864 | 0.366 | 1.46 | -1.44 (inactive) | 0.164 | -0.199 | 1.56 | 0.111 (inactive) | -6.47 (inactive) | -1.42 (inactive) | 2.63 | -0.0097 (inactive) | 0.17 | 2.32 | 1.07 | 0.0018
3 | CCOC(=O)c1cn(C[C@H](Cc2ccccc2)NC(=O)N[C@H](CO)CCc2oc(C(C)=O)c(C(=O)OC)c2C(=O)OC)nn1 | -0.562 | -0.0438 | -0.101 | 1.09 | 1.47 | 0.553 | 1.39 | 0.872 (inactive) | 0.863 | -0.0383 | 1.54 | 0.511 (inactive) | -0.342 (inactive) | 0.018 (inactive) | 1.36 | -0.616 (inactive) | -0.0615 | 1.15 | 1.08 | 0.272
4 | CN1C(=O)C2C(C1=O)C1C=C(c3ccc(CO)cc3)C2C(C2CC2)N1C (stereo not given) | -0.23 | 0.388 | -0.0932 | 0.0656 | -0.337 | 1.16 | 0.811 | 0.0916 (inactive) | -0.176 | 0.0749 | -0.346 | 0.724 (inactive) | -1.36 (inactive) | 2.59 (inactive) | 0.956 | 0.689 (inactive) | -0.209 | 0.102 | -0.414 | -0.229
5 | COCCn1c(C(=O)N(C)C)cc2c1C[C@H]1CN(C(=O)c3ccccc3)[C@@](Cc3ccc(OC)cc3)(C(=O)OC)[C@@H]21 | 0.609 | -0.478 | -0.19 | 0.34 | 1.64 | 1.54 | 1.27 | 1.54 (inactive) | 1.32 | 0.0053 | -0.325 | 1.15 (inactive) | 1.82 (inactive) | 2.03 (inactive) | 3.31 | -0.332 (inactive) | 0.43 | -0.465 | 1.1 | 0.0634
6 | COC(=O)C1=CC(CCCO)=CC(c2cccs2)N(Cc2cc3c(cc2Br)OCO3)C=C1C(=O)OC (stereo not given) | 0.0066 | 0.951 | 0.0931 | 1.02 | 1.27 | 1.66 | 1.33 | -2.18 (inactive) | 0.182 | 0.0972 | 1.56 | 0.74 (inactive) | -0.997 (inactive) | 0.132 (inactive) | 3.17 | 0.923 (inactive) | 0.109 | 0.404 | 1.12 | 0.236
7 | COc1ccc([Si](C)(C)[C@H]2[C@H](CCO)O[C@@]3(C(=O)N(Cc4ccc(NC(=O)[C@H](C)O)cc4)c4ccccc43)[C@@H]2C)cc1 | -0.184 | 0.485 | -0.0508 | 0.663 | 1.19 | 1.54 | 1.19 | -4.06 (inactive) | 0.292 | 0.0401 | 1.58 | 2.39 (inactive) | -1.36 (inactive) | 4.78 (inactive) | 2.19 | 1.38 (inactive) | -0.142 | 0.862 | 0.762 | 0.0337
8 | C=CCOC(=O)[C@H]1[C@@H]2C(=O)O[C@@H](c3ccccc3)[C@@H](c3ccccc3)N2[C@@H](c2ccc(OCCOC(=O)[C@@H]3C[C@@H]4C(=O)N[C@@H](CCCCNC(C)=O)C(=O)N4[C@@H]3c3cccc(OCCO)c3)cc2)[C@]12C(=O)Nc1ccccc12 | 0.125 | 1.67 | -0.024 | 0.489 | 0.717 | 1.19 | 1.3 | 1.26 (inactive) | 0.324 | -0.0994 | 1.54 | 0.591 (inactive) | 0.633 (inactive) | 2.18 (inactive) | 2.36 | -0.471 (inactive) | 0.0636 | 1.34 | 1.06 | -0.0103
9 | C=CCC(OC(C)=O)[C@@H]1[C@@H](N(Cc2cccc3ccccc23)C(=O)Cc2ccc(OC)cc2)c2cc(OCCCO)ccc2N1C(=O)c1ccc2ccccc2c1 (stereo not given in full) | 0.175 | 0.737 | -0.052 | 0.113 | -0.451 | -0.0627 | -0.805 | -1.75 (inactive) | 0.0737 | -0.337 | 1.14 | -1.12 (inactive) | 0.098 (inactive) | -1.35 (inactive) | 1.06 | 1.1 (inactive) | -0.0042 | 0.115 | 0.373 | -0.0967
10 | COCCOC(=O)N1C(=O)[C@@]2(c3cc(C#CC4(O)CCCCCC4)ccc31)[C@H](c1ccc(O)cc1)N1[C@H](c3ccccc3)[C@H](c3ccccc3)OC(=O)[C@H]1[C@@H]2C(=O)N1CCCCCCC1 | 2.85 | 0.567 | 0.0059 | 0.83 | 0.547 | 0.903 | 1.15 | -0.0559 (inactive) | 2.06 | 1.39 | 1.55 | -0.016 (inactive) | 0.056 (inactive) | 0.367 (inactive) | 2.09 | 0.709 (inactive) | 0.189 | 1.3 | 1.06 | 0.0896
11 | C=C(CCCC)/C(=C/C[C@H](OC(=O)c1ccncc1)c1ccccc1OCCO)c1cc(C(=O)OC)ccc1OC | -0.17 | 0.963 | -0.0591 | 0.845 | 0.101 | -0.217 | 0.787 | 0.908 (inactive) | 0.416 | -0.0237 | 1.34 | 0.47 (inactive) | 0.333 (inactive) | 1.42 (inactive) | 2.31 | 0.588 (inactive) | -0.0942 | 0.502 | 0.647 | -0.15
12 | C=C(COC)C(=O)CC[C@@H](OC(C)=O)c1ccccc1OCCO | -0.215 | -0.0765 | -0.102 | 1.39 | -0.54 | 0.695 | 0.326 | 0.151 (inactive) | 0.406 | -0.0994 | 1.34 | -1.89 (inactive) | -3.27 (inactive) | -1.51 (inactive) | 1.76 | 0.732 (inactive) | -0.117 | 1.11 | 0.784 | -0.0382
13 | O=C1N(Cc2ccccc2)c2ccccc2C[C@@]12COC(c1ccc(OCCCO)cc1)=N2 | 0.689 | 0.445 | -0.0592 | 0.979 | 0.984 | 1 | 1.23 | -1.14 (inactive) | 0.361 | -0.0237 | 1.56 | -0.91 (inactive) | -1.56 (inactive) | 2.83 (inactive) | 3 | 1.54 (inactive) | 0.249 | 1.07 | 0.944 | -0.0238
